# Values without a mark were called inactive.
# What was measured:
# Test in all cases: log2 ratio of Biotin-Ahx-Ub-VS probe labelling (fragment/DMSO); higher = less target engagement (more negative = stronger competition), active = hit call of the paper (q ≤ 0.05, log2 ratio ≤ -1)
# Conditions in all cases: compound concentration: 200 uM; treatment time: 3 h
# USP9X = USP9X (UniProt Q93008)
# How it was run: (§1)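 HEK293T lysate (495 µg per sample, in Tris/CHAPS/IGEPAL buffer with protease inhibitors) was exposed in triplicate for 3 h to fragment at 200 µM or to vehicle, then to Biotin-Ahx-Ub-VS at 0.5 µM final for 1 h. Labelled DUBs were enriched on NeutrAvidin, digested with LysC and trypsin, and analysed by diaPASEF LC-MS/MS. Spectronaut label-free quantities were normalised to the global median, and values are average log2 ratios of fragment over vehicle from an unpaired t-test. Only proteins with ≥2 unique peptides were used.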
# UniProt O00487 = molecular target: UniProt O00487
# Sequence of UniProt O00487 (O00487 whole entry): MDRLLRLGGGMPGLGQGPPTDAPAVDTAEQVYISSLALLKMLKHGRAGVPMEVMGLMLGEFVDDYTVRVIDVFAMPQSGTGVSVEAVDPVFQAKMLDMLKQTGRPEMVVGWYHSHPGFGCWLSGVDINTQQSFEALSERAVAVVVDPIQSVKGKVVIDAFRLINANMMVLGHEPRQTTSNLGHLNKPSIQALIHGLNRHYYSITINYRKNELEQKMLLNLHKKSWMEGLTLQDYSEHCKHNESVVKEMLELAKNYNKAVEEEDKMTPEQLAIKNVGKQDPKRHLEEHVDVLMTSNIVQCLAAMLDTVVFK
# How it was run: as §1
# UniProt O00507 = molecular target: UniProt O00507
# How it was run: as §1
# UniProt P51784 = molecular target: UniProt P51784
# Sequence of UniProt P51784 (P51784 whole entry): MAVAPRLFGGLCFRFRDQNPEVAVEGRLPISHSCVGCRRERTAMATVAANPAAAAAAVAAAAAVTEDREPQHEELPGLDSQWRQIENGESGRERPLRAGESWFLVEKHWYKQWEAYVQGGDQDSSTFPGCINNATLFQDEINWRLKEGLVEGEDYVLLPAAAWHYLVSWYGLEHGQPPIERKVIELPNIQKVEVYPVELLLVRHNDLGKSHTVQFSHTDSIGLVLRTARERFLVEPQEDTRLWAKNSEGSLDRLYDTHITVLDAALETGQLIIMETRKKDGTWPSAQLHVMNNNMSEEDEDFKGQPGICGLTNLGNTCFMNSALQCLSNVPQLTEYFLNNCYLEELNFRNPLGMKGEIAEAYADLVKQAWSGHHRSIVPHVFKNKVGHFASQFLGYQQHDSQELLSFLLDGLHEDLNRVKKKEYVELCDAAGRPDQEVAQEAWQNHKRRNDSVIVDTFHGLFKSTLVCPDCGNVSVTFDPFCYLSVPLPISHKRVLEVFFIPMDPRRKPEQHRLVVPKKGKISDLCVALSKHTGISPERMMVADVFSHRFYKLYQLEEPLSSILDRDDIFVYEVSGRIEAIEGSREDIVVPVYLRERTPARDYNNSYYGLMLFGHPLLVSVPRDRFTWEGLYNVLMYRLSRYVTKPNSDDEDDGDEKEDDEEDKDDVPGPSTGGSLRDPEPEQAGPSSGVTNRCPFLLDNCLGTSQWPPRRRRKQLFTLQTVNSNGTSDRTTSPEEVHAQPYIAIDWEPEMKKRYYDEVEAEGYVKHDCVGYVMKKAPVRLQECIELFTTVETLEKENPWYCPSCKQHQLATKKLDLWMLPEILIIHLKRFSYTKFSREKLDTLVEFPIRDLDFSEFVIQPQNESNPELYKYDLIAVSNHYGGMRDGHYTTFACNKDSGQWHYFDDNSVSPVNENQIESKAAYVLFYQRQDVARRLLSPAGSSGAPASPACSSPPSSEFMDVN
# How it was run: as §1
# UniProt Q5T2D3 = molecular target: T1, UniProt Q5T2D3
# T1 sequence (whole entry): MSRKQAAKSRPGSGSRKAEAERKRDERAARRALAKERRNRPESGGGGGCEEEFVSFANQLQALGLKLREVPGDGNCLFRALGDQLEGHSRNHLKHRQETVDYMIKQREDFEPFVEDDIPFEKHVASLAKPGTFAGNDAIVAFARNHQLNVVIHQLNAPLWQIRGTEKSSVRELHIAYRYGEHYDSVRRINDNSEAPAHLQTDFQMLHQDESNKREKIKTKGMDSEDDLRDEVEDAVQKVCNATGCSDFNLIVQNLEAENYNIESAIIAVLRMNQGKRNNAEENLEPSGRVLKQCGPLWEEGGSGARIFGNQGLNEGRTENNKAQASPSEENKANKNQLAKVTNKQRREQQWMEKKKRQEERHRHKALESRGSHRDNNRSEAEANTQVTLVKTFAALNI
# How it was run: as §1
# UniProt Q8TE49 = molecular target: T2, UniProt Q8TE49
# T2 sequence (whole entry): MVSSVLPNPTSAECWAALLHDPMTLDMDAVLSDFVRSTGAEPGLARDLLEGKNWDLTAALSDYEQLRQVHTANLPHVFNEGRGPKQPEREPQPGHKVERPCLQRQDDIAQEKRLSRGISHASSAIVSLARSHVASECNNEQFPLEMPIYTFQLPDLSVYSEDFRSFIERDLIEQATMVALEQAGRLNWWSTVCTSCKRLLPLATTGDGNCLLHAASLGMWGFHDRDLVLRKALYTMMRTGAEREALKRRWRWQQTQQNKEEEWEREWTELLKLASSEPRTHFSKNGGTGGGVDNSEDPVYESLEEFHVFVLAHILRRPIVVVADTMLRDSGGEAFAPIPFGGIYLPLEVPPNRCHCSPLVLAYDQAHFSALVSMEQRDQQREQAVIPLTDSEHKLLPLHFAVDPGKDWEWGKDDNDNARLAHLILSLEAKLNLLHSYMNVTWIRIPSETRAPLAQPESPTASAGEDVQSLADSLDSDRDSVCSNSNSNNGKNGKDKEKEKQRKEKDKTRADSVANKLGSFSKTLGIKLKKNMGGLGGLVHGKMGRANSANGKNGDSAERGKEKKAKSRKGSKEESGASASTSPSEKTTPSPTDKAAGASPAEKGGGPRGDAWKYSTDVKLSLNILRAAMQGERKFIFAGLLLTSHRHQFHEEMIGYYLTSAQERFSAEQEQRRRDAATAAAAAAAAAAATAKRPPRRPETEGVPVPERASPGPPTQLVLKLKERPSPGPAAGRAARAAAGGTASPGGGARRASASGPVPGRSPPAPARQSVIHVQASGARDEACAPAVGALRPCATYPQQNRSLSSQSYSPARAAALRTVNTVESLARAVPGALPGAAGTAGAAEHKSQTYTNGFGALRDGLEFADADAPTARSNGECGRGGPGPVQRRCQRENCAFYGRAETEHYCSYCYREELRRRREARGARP
# How it was run: as §1
# UniProt Q9P2H5 = molecular target: T3, UniProt Q9P2H5
# T3 sequence (whole entry): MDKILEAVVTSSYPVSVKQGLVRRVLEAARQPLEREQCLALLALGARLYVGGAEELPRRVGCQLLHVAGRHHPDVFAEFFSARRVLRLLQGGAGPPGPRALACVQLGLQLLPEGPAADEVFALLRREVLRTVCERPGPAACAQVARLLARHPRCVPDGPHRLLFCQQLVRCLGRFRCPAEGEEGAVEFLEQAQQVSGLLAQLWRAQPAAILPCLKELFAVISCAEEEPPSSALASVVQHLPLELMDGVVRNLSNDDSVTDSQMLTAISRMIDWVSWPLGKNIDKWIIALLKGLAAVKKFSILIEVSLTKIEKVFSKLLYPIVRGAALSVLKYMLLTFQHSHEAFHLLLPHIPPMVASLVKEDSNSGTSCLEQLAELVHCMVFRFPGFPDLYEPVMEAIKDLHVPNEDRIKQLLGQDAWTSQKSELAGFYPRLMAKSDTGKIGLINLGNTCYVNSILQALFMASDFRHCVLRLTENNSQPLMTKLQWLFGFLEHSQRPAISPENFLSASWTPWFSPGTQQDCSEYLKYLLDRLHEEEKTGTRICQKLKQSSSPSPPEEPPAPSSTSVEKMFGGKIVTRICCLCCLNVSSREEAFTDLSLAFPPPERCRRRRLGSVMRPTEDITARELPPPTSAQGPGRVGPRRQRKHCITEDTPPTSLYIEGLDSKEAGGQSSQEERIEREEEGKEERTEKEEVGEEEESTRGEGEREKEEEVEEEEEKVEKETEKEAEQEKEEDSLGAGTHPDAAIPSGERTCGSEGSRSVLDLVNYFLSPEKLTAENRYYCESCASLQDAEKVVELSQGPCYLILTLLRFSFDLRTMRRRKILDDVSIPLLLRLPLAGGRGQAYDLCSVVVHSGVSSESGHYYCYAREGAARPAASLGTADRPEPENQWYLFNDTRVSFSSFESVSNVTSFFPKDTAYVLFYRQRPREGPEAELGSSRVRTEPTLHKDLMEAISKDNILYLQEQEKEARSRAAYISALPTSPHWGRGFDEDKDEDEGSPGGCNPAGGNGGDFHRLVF
# How it was run: as §1
# UniProt Q9UGI0 = molecular target: T4, UniProt Q9UGI0
# T4 sequence (whole entry): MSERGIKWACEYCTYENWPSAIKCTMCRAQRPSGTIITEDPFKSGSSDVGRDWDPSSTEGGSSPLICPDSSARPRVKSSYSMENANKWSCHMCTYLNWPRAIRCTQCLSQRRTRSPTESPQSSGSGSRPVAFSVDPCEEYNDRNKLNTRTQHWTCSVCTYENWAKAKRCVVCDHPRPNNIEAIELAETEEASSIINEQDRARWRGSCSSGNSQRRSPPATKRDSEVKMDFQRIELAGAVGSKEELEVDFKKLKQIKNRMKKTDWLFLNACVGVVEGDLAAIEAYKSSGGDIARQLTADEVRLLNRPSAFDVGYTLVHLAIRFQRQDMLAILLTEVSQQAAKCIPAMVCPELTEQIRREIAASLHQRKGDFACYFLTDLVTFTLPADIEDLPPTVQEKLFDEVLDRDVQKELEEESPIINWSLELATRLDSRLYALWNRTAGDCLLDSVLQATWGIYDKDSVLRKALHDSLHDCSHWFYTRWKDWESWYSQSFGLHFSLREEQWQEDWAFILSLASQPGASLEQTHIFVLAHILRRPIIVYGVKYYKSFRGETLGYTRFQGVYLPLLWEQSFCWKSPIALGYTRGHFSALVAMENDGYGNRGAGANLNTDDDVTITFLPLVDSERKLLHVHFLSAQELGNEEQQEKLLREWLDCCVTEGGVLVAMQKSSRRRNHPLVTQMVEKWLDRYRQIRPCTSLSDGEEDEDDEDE
# How it was run: as §1
# YOD1 = molecular target: T5, YOD1 (UniProt Q5VVQ6)
# T5 sequence (whole entry): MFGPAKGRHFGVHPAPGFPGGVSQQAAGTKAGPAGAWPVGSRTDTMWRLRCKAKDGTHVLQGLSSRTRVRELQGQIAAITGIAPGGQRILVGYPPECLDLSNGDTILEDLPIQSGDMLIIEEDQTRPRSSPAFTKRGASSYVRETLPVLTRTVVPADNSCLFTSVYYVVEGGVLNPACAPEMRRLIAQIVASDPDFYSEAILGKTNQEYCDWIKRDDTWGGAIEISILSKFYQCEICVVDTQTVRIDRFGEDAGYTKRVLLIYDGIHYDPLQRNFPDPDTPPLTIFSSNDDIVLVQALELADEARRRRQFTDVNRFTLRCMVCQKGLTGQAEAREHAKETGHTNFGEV
# How it was run: as §1
# Sequence of USP9X (Q93008 whole entry, the tested form may be a part): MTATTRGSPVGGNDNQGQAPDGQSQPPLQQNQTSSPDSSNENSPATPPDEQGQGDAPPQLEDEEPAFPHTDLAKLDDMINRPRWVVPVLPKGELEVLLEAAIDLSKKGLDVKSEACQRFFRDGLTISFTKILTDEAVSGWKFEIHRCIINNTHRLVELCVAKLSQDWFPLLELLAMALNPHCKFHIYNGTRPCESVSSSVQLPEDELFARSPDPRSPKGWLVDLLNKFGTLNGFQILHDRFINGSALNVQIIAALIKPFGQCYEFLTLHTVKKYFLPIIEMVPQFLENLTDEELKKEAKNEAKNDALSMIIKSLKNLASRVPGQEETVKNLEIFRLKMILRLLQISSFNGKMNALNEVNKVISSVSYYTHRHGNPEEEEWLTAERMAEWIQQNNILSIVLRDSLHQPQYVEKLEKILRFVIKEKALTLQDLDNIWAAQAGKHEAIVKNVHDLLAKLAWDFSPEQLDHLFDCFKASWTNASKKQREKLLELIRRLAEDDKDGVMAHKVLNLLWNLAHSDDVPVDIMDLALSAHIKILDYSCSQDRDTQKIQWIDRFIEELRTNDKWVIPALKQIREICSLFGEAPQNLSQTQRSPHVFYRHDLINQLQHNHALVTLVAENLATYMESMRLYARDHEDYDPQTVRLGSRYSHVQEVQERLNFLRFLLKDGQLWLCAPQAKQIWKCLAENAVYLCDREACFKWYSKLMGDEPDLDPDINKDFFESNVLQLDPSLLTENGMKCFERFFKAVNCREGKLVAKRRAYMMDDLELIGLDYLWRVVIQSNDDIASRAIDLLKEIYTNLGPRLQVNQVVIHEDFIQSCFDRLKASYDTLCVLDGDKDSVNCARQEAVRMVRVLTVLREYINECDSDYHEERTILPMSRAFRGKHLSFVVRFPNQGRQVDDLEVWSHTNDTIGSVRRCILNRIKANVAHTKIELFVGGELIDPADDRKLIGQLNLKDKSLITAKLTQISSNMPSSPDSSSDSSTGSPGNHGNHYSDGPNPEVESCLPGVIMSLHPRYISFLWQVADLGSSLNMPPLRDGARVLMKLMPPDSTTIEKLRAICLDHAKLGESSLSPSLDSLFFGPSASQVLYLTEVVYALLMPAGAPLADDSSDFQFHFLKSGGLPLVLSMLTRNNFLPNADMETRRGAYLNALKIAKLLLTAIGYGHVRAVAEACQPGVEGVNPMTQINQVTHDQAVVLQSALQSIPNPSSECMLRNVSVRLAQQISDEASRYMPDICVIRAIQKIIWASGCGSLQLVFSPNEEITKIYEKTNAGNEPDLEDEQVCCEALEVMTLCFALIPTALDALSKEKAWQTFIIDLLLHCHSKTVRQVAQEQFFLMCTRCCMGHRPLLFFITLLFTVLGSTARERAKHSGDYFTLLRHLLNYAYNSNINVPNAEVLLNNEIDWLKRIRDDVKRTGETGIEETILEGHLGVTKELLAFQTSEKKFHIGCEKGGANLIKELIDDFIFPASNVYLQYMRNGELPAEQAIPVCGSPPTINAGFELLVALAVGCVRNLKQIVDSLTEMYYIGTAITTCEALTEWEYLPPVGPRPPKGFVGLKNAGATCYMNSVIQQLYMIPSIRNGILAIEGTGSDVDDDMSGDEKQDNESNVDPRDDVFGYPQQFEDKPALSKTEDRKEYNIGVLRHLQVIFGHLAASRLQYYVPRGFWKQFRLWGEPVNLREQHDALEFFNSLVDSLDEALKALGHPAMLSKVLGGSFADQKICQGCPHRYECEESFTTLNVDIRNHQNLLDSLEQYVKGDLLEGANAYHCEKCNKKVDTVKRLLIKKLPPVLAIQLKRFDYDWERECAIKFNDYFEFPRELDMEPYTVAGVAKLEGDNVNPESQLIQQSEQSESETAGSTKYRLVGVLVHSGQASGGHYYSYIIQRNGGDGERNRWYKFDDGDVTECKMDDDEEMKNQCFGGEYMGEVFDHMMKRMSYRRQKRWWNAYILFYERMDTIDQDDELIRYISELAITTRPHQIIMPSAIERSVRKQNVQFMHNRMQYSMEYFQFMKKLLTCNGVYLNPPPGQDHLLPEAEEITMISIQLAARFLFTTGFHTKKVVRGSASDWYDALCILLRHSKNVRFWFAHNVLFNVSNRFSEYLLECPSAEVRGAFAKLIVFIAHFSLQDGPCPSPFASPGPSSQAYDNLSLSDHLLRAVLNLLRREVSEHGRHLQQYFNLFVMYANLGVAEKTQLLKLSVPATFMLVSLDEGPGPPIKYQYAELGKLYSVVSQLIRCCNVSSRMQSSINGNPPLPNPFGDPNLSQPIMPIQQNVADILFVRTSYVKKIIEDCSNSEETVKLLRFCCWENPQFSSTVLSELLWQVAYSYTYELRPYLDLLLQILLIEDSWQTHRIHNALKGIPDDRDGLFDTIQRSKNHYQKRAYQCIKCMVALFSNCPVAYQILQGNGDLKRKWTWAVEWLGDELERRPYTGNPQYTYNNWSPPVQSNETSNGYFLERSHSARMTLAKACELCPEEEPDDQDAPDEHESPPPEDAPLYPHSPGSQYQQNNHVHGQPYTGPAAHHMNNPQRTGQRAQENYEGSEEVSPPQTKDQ
structure (smiles),measurement,setting,value
O=C(CCl)Nc1cccc2ncccc12,log2 ratio of Biotin-Ahx-Ub-VS probe labelling,USP9X,-0.112
same,log2 ratio of Biotin-Ahx-Ub-VS probe labelling,UniProt O00487,0.0189
same,log2 ratio of Biotin-Ahx-Ub-VS probe labelling,UniProt O00507,0.145
same,log2 ratio of Biotin-Ahx-Ub-VS probe labelling,UniProt P51784,0.265
same,log2 ratio of Biotin-Ahx-Ub-VS probe labelling,UniProt Q5T2D3,-0.164
same,log2 ratio of Biotin-Ahx-Ub-VS probe labelling,UniProt Q8TE49,-0.784
same,log2 ratio of Biotin-Ahx-Ub-VS probe labelling,UniProt Q9P2H5,-0.437
same,log2 ratio of Biotin-Ahx-Ub-VS probe labelling,UniProt Q9UGI0,-1.64 (active)
same,log2 ratio of Biotin-Ahx-Ub-VS probe labelling,YOD1,0.469

# — the supplement of paper PMC11732987, “Enantioselective OTUD7B fragment discovery through chemoproteomics screening and high-throughput optimisation” (Communications Chemistry, 2025)
